Source: PubChem BioAssay (NCI)
The panel holds about 83,000 compounds, 20% with a hit somewhere; the sample as a whole holds those more often.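 Interpretation: 100, growth as untreated; towards 0, rising growth inhibition; 0, no net growth; 0 to -100, cell death. Compounds scoring below 10 were considered active.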 The source made the active and inactive calls.

Assays:
Experiment in all cases: NCI-60 one-dose screen, 48 h (100 = growth as untreated, 0 = no growth, -100 = all killed)
Settings in all cases: 10 µM unless noted
DU-145 prostate = tested on: DU-145 prostate
K-562 leukemia = tested on: K-562 leukemia
MALME-3M melanoma = tested on: MALME-3M melanoma
MDA-MB-231 breast = tested on: MDA-MB-231 breast
RXF 393 renal = tested on: RXF 393 renal
SF-268 CNS = tested on: SF-268 CNS
SF-295 CNS = tested on: SF-295 CNS
SF-539 CNS = tested on: SF-539 CNS
UACC-257 melanoma = tested on: UACC-257 melanoma
M14 melanoma = tested on: M14 melanoma
HCT-15 colon = tested on: HCT-15 colon
HT29 colon = tested on: HT29 colon
SNB-19 CNS = tested on: SNB-19 CNS
U251 CNS = tested on: U251 CNS
PC-3 prostate = tested on: PC-3 prostate
SK-MEL-5 melanoma = tested on: SK-MEL-5 melanoma
UACC-62 melanoma = tested on: UACC-62 melanoma
LOX IMVI melanoma = tested on: LOX IMVI melanoma
SK-MEL-28 melanoma = tested on: SK-MEL-28 melanoma

Measured: growth

CCOC(=O)c1cnc2cc(Cl)c(F)cc2c1Nc1cccc(NS(C)(=O)=O)c1
inactive: DU-145 prostate 101% | K-562 leukemia 91.4% | MALME-3M melanoma 112% | MDA-MB-231 breast 80.6% | RXF 393 renal 89.3% | SF-268 CNS 90.1% | SF-295 CNS 93.7% | SF-539 CNS 89.2% | UACC-257 melanoma 118% | M14 melanoma 113% | HCT-15 colon 89.3% | HT29 colon 122% | SNB-19 CNS 93.9% | U251 CNS 106% | PC-3 prostate 101% | SK-MEL-5 melanoma 98.3% | UACC-62 melanoma 87.8% | LOX IMVI melanoma 91.2% | SK-MEL-28 melanoma 114%

CN1CCN(Cc2ccc(NC(=O)c3cncc(C#Cc4c(N)ncc5ccc(C#N)cc45)c3)cc2C(F)(F)F)CC1
active: DU-145 prostate -60.2% | K-562 leukemia -39.3% | MALME-3M melanoma -81.9% | MDA-MB-231 breast -82% | RXF 393 renal -76.6% | SF-268 CNS -43.3% | M14 melanoma -45.5% | HCT-15 colon -81.8% | HT29 colon -75.7% | SNB-19 CNS -79.1% | U251 CNS -69.4% | PC-3 prostate -52.1% | SK-MEL-5 melanoma -35.5% | UACC-62 melanoma -68.5% | LOX IMVI melanoma -79.8% | SK-MEL-28 melanoma -78.7%
inactive: SF-295 CNS 85.9% | SF-539 CNS 39.7% | UACC-257 melanoma 68.7%

C=C1C(=O)O[C@H]2[C@H]1CC/C(Cn1cc(Cn3ccc4ccccc43)nn1)=C\CC[C@@]1(C)O[C@@H]21
active: K-562 leukemia -16.5% | MALME-3M melanoma -54.5% | MDA-MB-231 breast -24.8% | RXF 393 renal -22.9% | SF-539 CNS -62.8% | HCT-15 colon -34.5% | HT29 colon -13.8% | LOX IMVI melanoma -82.8%
inactive: DU-145 prostate 18.1% | SF-268 CNS 39.9% | SF-295 CNS 76.2% | UACC-257 melanoma 41.3% | M14 melanoma 14.4% | SNB-19 CNS 71.1% | U251 CNS 48.7% | PC-3 prostate 40.8% | SK-MEL-5 melanoma 30.1% | UACC-62 melanoma 33.4% | SK-MEL-28 melanoma 14%

Cc1ccc(-c2nc(/C=N/Nc3cc(C)nc4ccc(Br)cc34)c(C)o2)cc1
active: DU-145 prostate -33.3% | K-562 leukemia -33.2% | MALME-3M melanoma -82% | MDA-MB-231 breast -91.9% | RXF 393 renal -94.1% | SF-268 CNS -59.4% | M14 melanoma -50.2% | HCT-15 colon -83.7% | HT29 colon -70% | SNB-19 CNS -48.9% | U251 CNS -76.4% | PC-3 prostate 5.84% | LOX IMVI melanoma -88.5% | SK-MEL-28 melanoma -13.5%
inactive: SF-295 CNS 85.7% | SF-539 CNS 71.3% | UACC-257 melanoma 97% | SK-MEL-5 melanoma 63.8% | UACC-62 melanoma 86.4%

CCC(=O)Oc1ccc(/C(=C(\C)c2ccccc2)c2ccc(OCCN(CC)CC)cc2)cc1
inactive: DU-145 prostate 102% | K-562 leukemia 23% | MALME-3M melanoma 80.3% | MDA-MB-231 breast 89.7% | RXF 393 renal 93.4% | SF-268 CNS 85.5% | SF-295 CNS 95.2% | SF-539 CNS 76.9% | UACC-257 melanoma 87.4% | M14 melanoma 69% | HCT-15 colon 54.3% | SNB-19 CNS 87.8% | U251 CNS 71.6% | PC-3 prostate 66.7% | SK-MEL-5 melanoma 74.8% | UACC-62 melanoma 93.4% | LOX IMVI melanoma 87.8% | SK-MEL-28 melanoma 80.3%
active: HT29 colon 7.83%

CC(C)(C)n1cc(-c2ccnc(NCCCNS(=O)(=O)c3cccc4ccccc34)c2)c(-c2cccc(O)c2)n1
active: K-562 leukemia -4% | MALME-3M melanoma -19.2% | RXF 393 renal 0.843% | SF-295 CNS 8.6% | UACC-257 melanoma -23.9% | M14 melanoma 2.67% | HCT-15 colon -19.5% | HT29 colon -20.2% | SK-MEL-5 melanoma -20% | LOX IMVI melanoma -45.1% | SK-MEL-28 melanoma -37.2%
inactive: DU-145 prostate 42.5% | MDA-MB-231 breast 11.8% | SF-268 CNS 37.5% | SF-539 CNS 41.8% | SNB-19 CNS 56% | U251 CNS 27% | PC-3 prostate 21.1% | UACC-62 melanoma 51.2%

COc1cc(/C=N\NC(=O)CN2CCN(c3cc4c(cc3F)c(=O)c(C(=O)N/N=C/c3ccc(O)c(OC)c3)cn4C3CC3)CC2)ccc1O
active: LOX IMVI melanoma 8.64%
inactive: DU-145 prostate 66.3% | K-562 leukemia 40.5% | MALME-3M melanoma 62.4% | MDA-MB-231 breast 59.5% | RXF 393 renal 86.9% | SF-268 CNS 59.4% | SF-295 CNS 90.5% | SF-539 CNS 86.9% | UACC-257 melanoma 41% | M14 melanoma 80% | HCT-15 colon 97.2% | HT29 colon 14.1% | SNB-19 CNS 55.5% | U251 CNS 55.3% | PC-3 prostate 69.7% | SK-MEL-5 melanoma 56.8% | UACC-62 melanoma 52.9% | SK-MEL-28 melanoma 79.8%

CCCCCCCCCCCCNC(=O)[C@H]1CSC(c2ccc(OC)c(F)c2)N1 (stereo partly specified)
active: DU-145 prostate -87.6% | K-562 leukemia -52.7% | MALME-3M melanoma -92.3% | MDA-MB-231 breast -88.3% | RXF 393 renal -96.1% | SF-268 CNS -69.2% | SF-295 CNS -88.4% | SF-539 CNS -94.3% | UACC-257 melanoma -94.1% | M14 melanoma -89.6% | HCT-15 colon -82.3% | HT29 colon -83.1% | SNB-19 CNS -92.6% | U251 CNS -93.4% | PC-3 prostate -93.8% | SK-MEL-5 melanoma -98.1% | UACC-62 melanoma -95% | LOX IMVI melanoma -89.6% | SK-MEL-28 melanoma -92.6%

Nc1nc2ccc(-c3nc4ccc5[nH]ncc5c4c4c3CCC4)cc2s1
inactive: DU-145 prostate 16.5% | K-562 leukemia 19.4% | MDA-MB-231 breast 42.2% | SF-268 CNS 37.7% | SF-295 CNS 13.6% | UACC-257 melanoma 36.9% | M14 melanoma 29.1% | HCT-15 colon 11.3% | SNB-19 CNS 42.6% | U251 CNS 33.9% | PC-3 prostate 23.1% | LOX IMVI melanoma 19.6% | SK-MEL-28 melanoma 44.5%
active: MALME-3M melanoma -2.7% | RXF 393 renal -21.9% | SF-539 CNS 3.96% | HT29 colon 8.06% | SK-MEL-5 melanoma 1.24% | UACC-62 melanoma -46.2%

Cc1cc(N/N=C/c2nc(-c3ccc(Cl)cc3)oc2C)c2cc(Cl)ccc2n1
inactive: DU-145 prostate 34.3% | MDA-MB-231 breast 63.8% | RXF 393 renal 83.3% | SF-268 CNS 74.8% | SF-295 CNS 98.6% | SF-539 CNS 69.5% | UACC-257 melanoma 101% | SNB-19 CNS 29.3% | PC-3 prostate 67% | SK-MEL-5 melanoma 95.1% | UACC-62 melanoma 29.7% | SK-MEL-28 melanoma 10.3%
active: K-562 leukemia -15.8% | MALME-3M melanoma -14.2% | M14 melanoma 8.84% | HCT-15 colon -52.6% | HT29 colon -51.2% | U251 CNS -54.5% | LOX IMVI melanoma -66.7%

C/C(Cc1ccc(Cl)cc1)=C(\c1ccc(OCCN2CCCCCC2)cc1)c1ccc(OC(=O)C2CCCCC2)cc1
inactive: DU-145 prostate 70.4% | K-562 leukemia 11.4% | MALME-3M melanoma 85.7% | MDA-MB-231 breast 85.4% | RXF 393 renal 56.2% | SF-268 CNS 57% | SF-295 CNS 89.8% | SF-539 CNS 74.2% | UACC-257 melanoma 91% | M14 melanoma 12.7% | HCT-15 colon 39% | HT29 colon 18.4% | SNB-19 CNS 77.6% | U251 CNS 45% | PC-3 prostate 51.5% | SK-MEL-5 melanoma 83.5% | UACC-62 melanoma 68.1% | LOX IMVI melanoma 65.8% | SK-MEL-28 melanoma 61.2%

COc1cccc(-c2nc3sccn3c2-c2ccnc(NCCCNS(=O)(=O)c3ccccc3)c2)c1
inactive: DU-145 prostate 42.2% | K-562 leukemia 13.9% | MALME-3M melanoma 50.8% | MDA-MB-231 breast 58.8% | RXF 393 renal 63.7% | SF-268 CNS 49.9% | SF-295 CNS 28.6% | SF-539 CNS 73.1% | UACC-257 melanoma 50.9% | M14 melanoma 38% | HCT-15 colon 27.6% | HT29 colon 41.6% | SNB-19 CNS 68.7% | U251 CNS 65.4% | PC-3 prostate 15.9% | LOX IMVI melanoma 35.1% | SK-MEL-28 melanoma 66.8%
active: SK-MEL-5 melanoma -29.8% | UACC-62 melanoma -27.7%

S=c1[nH]nc(CSc2ncnc3c2c(-c2ccccc2)cn3-c2ccc(Cl)cc2)o1
inactive: DU-145 prostate 106% | K-562 leukemia 92.3% | MALME-3M melanoma 98.5% | MDA-MB-231 breast 94.3% | RXF 393 renal 125% | SF-268 CNS 97.5% | SF-295 CNS 102% | SF-539 CNS 94.7% | UACC-257 melanoma 105% | M14 melanoma 100% | HCT-15 colon 117% | HT29 colon 107% | SNB-19 CNS 94.6% | U251 CNS 93.8% | PC-3 prostate 88.1% | SK-MEL-5 melanoma 104% | UACC-62 melanoma 89.1% | LOX IMVI melanoma 90.2% | SK-MEL-28 melanoma 115%

CC[C@]12C=CCN3CC[C@@]4(c5ccc(OC)cc5N(C)[C@H]4[C@@](O)(C(=O)OC)[C@@H]1OC(=O)CCC(=O)N[C@@H](Cc1c[nH]c4ccccc14)C(=O)OC)[C@@H]32
inactive: DU-145 prostate 99.4% | K-562 leukemia 85.7% | MALME-3M melanoma 57.2% | MDA-MB-231 breast 67.6% | RXF 393 renal 15.5% | SF-268 CNS 85.5% | SF-295 CNS 99.3% | SF-539 CNS 102% | UACC-257 melanoma 67% | M14 melanoma 97.3% | HCT-15 colon 97.2% | HT29 colon 89.1% | SNB-19 CNS 96.3% | U251 CNS 99.3% | PC-3 prostate 80.5% | SK-MEL-5 melanoma 90.4% | UACC-62 melanoma 92% | LOX IMVI melanoma 84.1% | SK-MEL-28 melanoma 37.6%
